Shown are actives, neighbours in structure and some others; about 6.3% of the full set was active somewhere.
NADH coupling = blocks coupling enzymes of NAD/NADH assays; coupled PK/LDH NADH assays, four targets; IC50, µM (series often up to 10 µM); actives 0.02% (n = 65,000);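 active = single-dose screening hits from any of four coupled enzyme assays that gave an IC50 when retested across doses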;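 note: the DPM-DC format reads NADH fluorescence rather than 340 nm absorbance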
A340 absorber = compound absorbs light at 340 nm. compound absorbance at 340 nm, fold over control. AID 708. fold change at 10 µM. 65,000 tested, under 10 active;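 active = at 10 µM dose, initial 340 nm absorbance at least 2 fold that of control wells; inactive = change under 2 fold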;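 note: initial absorbance extrapolated from kinetic A340 decline of NADH oxidation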
Autofluor 339 = intrinsic fluorescence of library compounds, ex339/em460 – biochemical, MLSMR library, data from DPM-DC assay, artefact control, profiling panel | fluorescence fold increase at 10 µM | actives 5.5% (n = 65,000) | compound autofluorescence, ex339/em460 nm, NADH buffer; active compounds read high; 1 = no-compound wells, NADH background;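 active = at 10 µM, mean starting fluorescence two-fold or more over control wells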;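 note: signal is the first read of a kinetic run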
Spn PMK inh = inhibitors of Streptococcus pneumoniae phosphomevalonate kinase; purified PMK, PK/LDH-coupled NADH absorbance 340 nm; inhibition, % at 10 µM; actives 0.49% (n = 65,000); AID 539;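 active = top-ranked compounds by inhibition in the single 10 µM screen, taking a fixed number of the strongest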
DPM-DC inhibit = inhibitors of Streptococcus pneumoniae diphosphomevalonate decarboxylase; actives 0.49% (n = 65,000); calls only at 10 µM; AID 556; purified DPM-DC, PK/LDH coupled NADH fluorescence;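 active = the 320 compounds with the highest percent inhibition in the single-dose primary screen, excluding strongly autofluorescent ones, cut at about 32% in these data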;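 note: kinetic rate of NADH fluorescence loss reporting ADP formed by the decarboxylase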
MK inhibit = blocks S. pneumoniae mevalonate kinase. purified MK, PK/LDH-coupled NADH absorbance 340 nm. inhibition, % at 10 µM. actives 0.48% (n = 65,000);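 active = ranked among the strongest by inhibition in the single 10 µM screen, a fixed top-ranked set picked for dose follow-up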
A number is an active result; 0 = inactive; - = no result shown; + = active, no number.

SMILES | NADH coupling | A340 absorber | Autofluor 339 | Spn PMK inh | DPM-DC inhibit | MK inhibit
COc1ccc2cc(CN(Cc3cccnc3)S(=O)(=O)c3ccccc3)c(=O)[nH]c2c1 | 0 | 0 | 2 | 0 | 0 | 0
CC(=O)Nc1ccc(S(=O)(=O)c2c(N)n(CCN3CCOCC3)c3nc4ccccc4nc23)cc1 | 0 | 0 | 2.3 | 0 | - | 0
Nc1ccc(O)cc1C(=O)OCC(=O)C12CC3CC(CC(C3)C1)C2 | 0 | 0 | 2.1 | 0 | - | 0
N#Cc1nc(-c2ccco2)oc1N1CCN(C(c2ccccc2)c2ccccc2)CC1 | 0 | 0 | 0 | 0 | 0 | 0
O=c1[nH]c2cc3c(cc2cc1CN(Cc1cccs1)Cc1nnnn1Cc1ccco1)OCCO3 | 0 | 0 | 2.4 | 0 | 0 | 0
COCCSc1ccccc1C(=O)NCC1CCCO1 (configuration not stated) | 0 | 0 | 0 | 0 | 0 | 0
COc1ccc(NC(=O)N(C2CCCCC2)C(C)c2cccnc2)c(OC)c1 (configuration not stated) | 0 | 0 | 0 | 0 | 0 | 0
CC(C)Oc1ccc2c(=O)c(-c3ccccc3)coc2c1 | 0 | 0 | 0 | 0 | 0 | 0
COc1ccc(NC(=O)N(CCN2CCCC2)Cc2cc3cc(OC)c(OC)cc3[nH]c2=O)cc1 | 0 | 0 | 2.1 | 0 | 0 | 0
Cc1ccc(S(=O)(=O)c2cc3c(=O)n4ccccc4nc3n(CC3CCCO3)c2=N)cc1 (configuration not stated) | 0 | 0 | 0 | 0 | 0 | 0
COC(=O)c1ccc(Oc2c(C)oc3c(CN4CCN(C)CC4)c(O)ccc3c2=O)cc1 | 0 | 0 | 3.8 | 0 | - | 0
COc1ccc(Cl)cc1NC(=O)CSc1nnc(Cn2c(=O)sc3ccccc32)n1C | 0 | 0 | 0 | 0 | 0 | 0
COc1ccccc1Oc1c(C)oc2c(CN3CCN(C)CC3)c(O)ccc2c1=O | 0 | 0 | 3.8 | 0 | - | 0
Cc1cc(C)cc(OCc2ccc(C(=O)O)o2)c1 | 0 | 0 | 0 | 0 | 0 | 0
COc1ccc(C2=CC(c3ccc(Cl)cc3)n3cnnc3N2)cc1OC (configuration not stated) | 0 | 0 | 0 | 0 | 0 | 0
COc1cc(C(=O)OCC(=O)Nc2c(F)c(F)c(F)c(F)c2F)cc(OC)c1OC | 0 | 0 | 0 | 0 | 0 | 0
CCOc1cccc(-c2nc(C(N)=O)c3[nH]c(=O)n(-c4cccc(Cl)c4)c3n2)c1O | 0 | 0 | 0 | 0 | 0 | 0
CSC1=C(C#N)C(C)CC(=O)N1 (configuration not stated) | 0 | 0 | 0 | 0 | 0 | 0
Cc1ccc(-n2c(=O)c(C#N)cc3c(=O)n4ccccc4nc32)cc1 | 0 | 0 | 3.26 | 0 | - | 0
CCOC(=O)C1CCN(S(=O)(=O)c2ccc(-c3nc4ccccc4s3)s2)CC1 | 0 | 0 | 2.17 | 0 | 0 | 0
O=C(NCc1ccco1)c1nc2nc(-c3cccs3)cc(C(F)(F)F)n2n1 | 0 | 0 | 3.8 | 0 | - | 0
O=c1oc(-c2ccccc2)nc2c1cnn2-c1ccccc1 | 0 | 0 | 0 | 0 | 0 | 0
COc1ccc(CCn2c(=N)c(C(=O)NCc3ccco3)cc3c(=O)n4ccccc4nc32)cc1OC | 0 | 0 | 0 | 0 | 0 | 0
CC(C)OC(=O)CSc1nc(N)c(C#N)c(-c2cccs2)c1C#N | 0 | 0 | 0 | 0 | 0 | 0
CCCCn1c(SCC(=O)Nc2cc(NC(=O)c3ccco3)ccc2C)nc2ccccc2c1=O | 0 | 0 | 0 | 0 | 0 | 0
SMILES | NADH coupling | A340 absorber | Autofluor 339 | Spn PMK inh | DPM-DC inhibit | MK inhibit
CCN1CCN(C(=O)CCCCCn2c(=O)[nH]c3cc(C(=O)OC)ccc3c2=O)CC1 | 0 | 0 | 2.63 | 0 | 0 | 0
COC(=O)C1=C(C)OC(N)=C(C#N)C1c1cc(OC)c(OCC(N)=O)cc1Cl (configuration not stated) | 0 | 0 | 0 | 37 | + | 48
COc1ccc(C)cc1NC(=O)c1cc2c(C)nc3ccccc3c2o1 | 0 | 0 | 5 | 0 | - | 0
CCCCCn1c(=NC(=O)c2ccco2)c(C(=O)OCC)cc2c(=O)n3ccccc3nc21 | 0 | 0 | 3 | 0 | 0 | 0
COc1cc(C(=O)NCCC(=O)NCCN2CCOCC2)cc(OC)c1OC | 0 | 0 | 0 | 0 | 0 | 0
CC(C)C1Cc2[nH]c(=O)c(C(=O)O)cc2CO1 (configuration not stated) | 0 | 0 | 0 | 0 | 0 | 0
Cc1cc(N2CCCN(C)CC2)nc2cc(Cl)ccc12 | 0 | 0 | 0 | 0 | 0 | 0
Cc1cc(NCCCn2ccnc2)n2c(nc3ccccc32)c1C#N | 0 | 0 | 3.4 | 0 | - | 0
COc1cc2c(cc1OC)CN(C(=O)CSc1nnc3scc(-c4ccccc4)n13)CC2 | 0 | 0 | 0 | 0 | + | 0
CCOC(=O)c1cc2sc(C)cc2n1CC(=O)N1CCN(C(=O)c2ccco2)CC1 | 0 | 0 | 0 | 0 | 0 | 42
COCCCn1c2nc3ccccc3nc2c2c(=O)n(Cc3ccc(Cl)cc3)cnc21 | 0 | 0 | 3.77 | 0 | - | 0
O=C(NCc1ccccc1)NC1CC2CCC(C1)N2Cc1ccco1 (configuration not stated) | 0 | 0 | 0 | 0 | 0 | 0
Cn1c(=O)oc2cc(S(=O)(=O)N3CCCC(C(=O)Nc4ccc5c(c4)OCCO5)C3)ccc21 (configuration not stated) | 0 | 0 | 0 | 0 | 0 | 0
CCS(=O)(=O)N1CCC(C(=O)NCCc2ccccc2)CC1 | 0 | 0 | 0 | 25 | 0 | 0
c1cncc(-c2nnc(C3CCCCC3)o2)c1 | 0 | 0 | 0 | 0 | 0 | 0
CCCCCn1c(CN2CCN(C)CC2)nc2c1c(=O)n(C)c(=O)n2C | 0 | 0 | 0 | 0 | 0 | 0
Oc1oc(-c2ccco2)nc1C=Nc1cccc(Cl)c1 | 0 | 0 | 0 | 0 | 0 | 0
CCOc1ccc2[nH]c(=O)c(CN(CCOC)C(=O)N3CCOCC3)cc2c1 | 0 | 0 | 3 | 0 | - | 0
CCN(CC)C(=O)C1CCCN(Cc2ccc(F)c(F)c2)C1 (configuration not stated) | 0 | 0 | 0 | 0 | 0 | 0
N#Cc1cc2c(nc1SCc1ccncc1)CCC2 | 0 | 0 | 0 | 0 | 0 | 0
COCc1cc(C)nc(N)c1C#N | 0 | 0 | 0 | 0 | - | 0
Cc1ccc(-c2ccc(/C=N/c3ncn[nH]3)o2)cc1Cl | 0 | 0 | 0 | 0 | 0 | 0
COC(=O)c1c(NC(=O)c2ccco2)sc(C)c1C | 0 | 0 | 2.09 | 0 | - | 0
COc1ccc(OC)c2c(N3CC(C)OC(C)C3)cc(C(F)(F)F)nc12 (configuration not stated) | 0 | 0 | 2.13 | 0 | 0 | 0
Clc1ccc(OCCn2ccnc2)c(Cl)c1 | 0 | 0 | 0 | 0 | 0 | 0
CCN(CC)CCNC(=O)CCn1c(=S)[nH]c2cc3c(cc2c1=O)OCO3 | 0 | 0 | 0 | 0 | 0 | 0
COc1ccc(-c2nc3c(n2O)CCCC3=O)cc1OC | 0 | 0 | 3.5 | 0 | - | 0
CC1=C(C(=O)OC(C)C)C(c2cccs2)C2=C(CCCC2=O)N1 (configuration not stated) | 0 | 0 | 0 | 0 | 0 | 0
CC(C)C(NS(=O)(=O)c1cccc2nsnc12)C(=O)N1CCc2ccccc2C1 (configuration not stated) | 0 | 0 | 0 | 0 | 0 | 0
